Laboratory results: PubChem BioAssay (NCATS)
Inconclusive results are not listed. Calls of active or inactive are those of the source. Unless noted, calls come from the whole dose curve; as a rule, active = well fitted curve in the direction sought with a large enough effect; inconclusive = small, poorly fitted or top-dose-only effect, or another doubt; inactive = no such curve, though single readings can be large; an effect the other way counts as inactive or inconclusive.

Columns and labels:
[1] = biological target: Lysosomal acid glucosylceramidase (Homo sapiens) (UniProt P04062); assay: Glucocerebrosidase-p2 (AID 348; in the data active = potency below about 10 µM; note: potency is the fitted concentration of half-maximal effect); settings: purified GBA, blue fluorogenic substrate, 40 min
Sequence of Lysosomal acid glucosylceramidase (Homo sapiens) (P04062 whole entry, looked up): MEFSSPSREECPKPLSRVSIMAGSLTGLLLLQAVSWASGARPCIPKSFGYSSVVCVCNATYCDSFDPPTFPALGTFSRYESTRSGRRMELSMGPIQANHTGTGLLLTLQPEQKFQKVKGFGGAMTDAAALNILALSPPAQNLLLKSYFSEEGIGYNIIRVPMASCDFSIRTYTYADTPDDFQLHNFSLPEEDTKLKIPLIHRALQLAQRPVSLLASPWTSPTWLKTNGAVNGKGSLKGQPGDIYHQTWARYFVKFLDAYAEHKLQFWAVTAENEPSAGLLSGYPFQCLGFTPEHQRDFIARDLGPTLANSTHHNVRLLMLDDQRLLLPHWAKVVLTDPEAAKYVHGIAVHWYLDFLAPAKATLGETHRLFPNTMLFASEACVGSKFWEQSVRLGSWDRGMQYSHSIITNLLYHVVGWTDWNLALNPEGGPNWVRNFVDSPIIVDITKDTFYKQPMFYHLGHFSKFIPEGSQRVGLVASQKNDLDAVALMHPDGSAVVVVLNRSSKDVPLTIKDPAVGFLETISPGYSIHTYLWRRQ
Method in brief: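 Compounds titrated from 0.6 nM upwards against 0.2 nM enzyme in pH 5.9 citric acid/KH2PO4, taurocholate, tween-20; blue fluorogenic substrate 80 uM, 40 min room temperature, stopped and read Ex 365/Em 440 for AC50.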

[2] = biological target: Cytochrome P450 1A2 (Homo sapiens) (UniProt P05177); assay: p450-cyp1a2 (AID 410; calls by dose curve;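 note: -100% = full effect of reference inhibitor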)
Sequence of Cytochrome P450 1A2 (Homo sapiens) (P05177 whole entry, looked up): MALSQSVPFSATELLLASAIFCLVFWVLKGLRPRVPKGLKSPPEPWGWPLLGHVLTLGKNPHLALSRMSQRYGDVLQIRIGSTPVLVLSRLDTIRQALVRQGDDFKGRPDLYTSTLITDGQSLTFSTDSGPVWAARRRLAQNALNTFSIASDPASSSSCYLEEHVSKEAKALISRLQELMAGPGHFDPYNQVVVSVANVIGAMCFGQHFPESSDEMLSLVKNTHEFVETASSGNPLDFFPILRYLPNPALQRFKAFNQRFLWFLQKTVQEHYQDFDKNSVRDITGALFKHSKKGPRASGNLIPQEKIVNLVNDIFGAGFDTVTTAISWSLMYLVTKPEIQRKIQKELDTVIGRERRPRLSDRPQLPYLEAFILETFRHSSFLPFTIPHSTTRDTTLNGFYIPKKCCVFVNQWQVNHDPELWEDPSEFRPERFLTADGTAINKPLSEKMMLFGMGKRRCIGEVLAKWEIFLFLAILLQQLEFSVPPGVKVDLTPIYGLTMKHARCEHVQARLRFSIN
Method in brief: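 20nM CYP1A2 with 100uM Luciferin-ME (at Km) in 100mM KPO4; compound preincubated 10 min, NADPH regeneration added, 60 min at room temperature. Luciferin quantified by luminescence after detection reagent; normalized to 57 uM furafylline.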

[3] = Stat Signaling Pathway (AID 446; active = well fitted curve in either direction with a large enough effect, not every such curve was filed as active;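 note: ME-180 cervical cancer cells given 40 pM IL-6 alongside compound; SIE-controlled beta-lactamase reporter measured as 460/530 nm FRET emission ratio; % is set by controls: 0 for no effect and ±100 for the full control effect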); settings: ME-180 SIE beta-lactamase reporter, IL-6 stimulated, 5 h; at 7.69 µM (top of the series) unless noted
Method in brief: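 ME-180 SIE-bla cells; overnight plating; cpd + IL-6 40 pM, 5 h, 37 C; LiveBLAzer 2.5 h RT; 460/530 nm emission ratio. Normalized to 300 pM IL-6 and 125 nM JAK inhibitor controls.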

[4] = biological target: Glucocorticoid receptor (Homo sapiens) (UniProt P04150); assay: GR-EFC Redistribution (AID 451; calls by dose curve; note: potency is the fitted concentration of half-maximal effect); settings: CHO-K1 GR-EFC translocation, beta-gal luminescence, 2 h
Sequence of Glucocorticoid receptor (Homo sapiens) (P04150 whole entry, looked up, the tested form may be a part): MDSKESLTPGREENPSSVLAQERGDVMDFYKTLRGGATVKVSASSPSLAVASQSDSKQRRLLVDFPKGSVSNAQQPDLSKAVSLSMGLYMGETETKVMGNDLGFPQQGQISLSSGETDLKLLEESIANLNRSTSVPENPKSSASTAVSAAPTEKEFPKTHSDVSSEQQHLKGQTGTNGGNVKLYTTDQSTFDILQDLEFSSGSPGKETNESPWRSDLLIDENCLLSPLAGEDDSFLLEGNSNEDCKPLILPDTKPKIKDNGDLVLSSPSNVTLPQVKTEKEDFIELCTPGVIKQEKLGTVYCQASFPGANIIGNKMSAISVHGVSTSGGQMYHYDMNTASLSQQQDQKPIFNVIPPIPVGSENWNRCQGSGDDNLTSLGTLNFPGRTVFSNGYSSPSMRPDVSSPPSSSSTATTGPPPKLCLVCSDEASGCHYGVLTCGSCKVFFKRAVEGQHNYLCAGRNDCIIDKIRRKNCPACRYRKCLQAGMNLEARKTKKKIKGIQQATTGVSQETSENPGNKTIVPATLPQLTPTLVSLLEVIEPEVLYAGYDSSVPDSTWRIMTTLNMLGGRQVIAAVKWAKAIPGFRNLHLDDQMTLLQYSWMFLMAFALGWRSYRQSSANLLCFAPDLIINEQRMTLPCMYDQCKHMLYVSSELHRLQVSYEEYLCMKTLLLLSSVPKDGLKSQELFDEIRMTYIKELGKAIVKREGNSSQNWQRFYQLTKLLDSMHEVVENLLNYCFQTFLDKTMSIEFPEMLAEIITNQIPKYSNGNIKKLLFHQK
Method in brief: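 CHO-K1 cells stably expressing nuclear-localized β-gal enzyme acceptor and GR fused C-terminally to the enzyme donor fragment; ligand-driven nuclear translocation restores β-gal by complementation. Compounds titrated up to 46 uM final, 2 h at 37 °C; luminescence read.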

[5] = biological target: Mitogen-activated protein kinase 10 (Mus musculus) (UniProt Q61831); assay: JNK3 AlphaScreen Assay (AID 530; active = well fitted curve in either direction with a large enough effect, not every such curve was filed as active;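 note: kinase came from lysate of stimulated human HepG2 cells; signal reports phosphorylation of biotinylated GST-cJun 1-79 at Ser73 with 10 µM ATP; % is set by controls: 0 for no effect and ±100 for the full control effect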)
Method in brief: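 Inhibitors reduce antibody binding to phosphorylated biotin-cJun, lowering AlphaScreen luminescence. Lysates from HepG2 cells pre-activated by IL-1beta plus TNF-alpha supplied JNK3; compounds were titrated.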

[6] = biological target: 3',5'-cyclic-AMP phosphodiesterase 4B (Homo sapiens) (UniProt Q07343); assay: qHTS Assay for Inhibitors of PDE-IV (AID 607; active = well fitted activation curve with a large enough effect in the main read-out, with a control signal flat, not every such curve was filed as active; note: % of control where 0% means no effect)
Sequence of 3',5'-cyclic-AMP phosphodiesterase 4B (Homo sapiens) (Q07343 whole entry, looked up): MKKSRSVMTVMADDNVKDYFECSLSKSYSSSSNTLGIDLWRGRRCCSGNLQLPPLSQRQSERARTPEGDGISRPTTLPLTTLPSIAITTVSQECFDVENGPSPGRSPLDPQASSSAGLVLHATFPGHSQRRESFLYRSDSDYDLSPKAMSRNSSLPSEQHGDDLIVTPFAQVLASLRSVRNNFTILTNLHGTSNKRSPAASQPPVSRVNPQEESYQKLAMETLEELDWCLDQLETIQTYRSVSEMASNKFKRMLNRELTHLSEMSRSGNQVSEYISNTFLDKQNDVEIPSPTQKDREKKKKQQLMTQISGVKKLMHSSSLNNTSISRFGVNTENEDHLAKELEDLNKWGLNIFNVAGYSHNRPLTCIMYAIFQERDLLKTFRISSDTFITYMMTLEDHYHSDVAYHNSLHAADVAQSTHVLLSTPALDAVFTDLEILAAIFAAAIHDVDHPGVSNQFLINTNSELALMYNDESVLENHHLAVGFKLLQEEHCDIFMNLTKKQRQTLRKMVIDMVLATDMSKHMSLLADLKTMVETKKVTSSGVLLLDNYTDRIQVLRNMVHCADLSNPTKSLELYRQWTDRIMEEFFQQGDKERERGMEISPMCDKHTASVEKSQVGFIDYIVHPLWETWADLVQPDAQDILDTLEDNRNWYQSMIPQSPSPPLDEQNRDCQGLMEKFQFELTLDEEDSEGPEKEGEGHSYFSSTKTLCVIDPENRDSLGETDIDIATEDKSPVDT
Method in brief: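 ACTOne HEK293 cells carry a modified cAMP-gated CNG channel and express endogenous PDE4; plated 1000 cells/well, compounds up to 22.9 uM final. Membrane-potential dye fluorescence (ex 535/em 590) was read; parental cells received 10 uM forskolin + 100 uM RO 20-1724.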

[7] = biological target: Cytochrome P450 2D6 (Homo sapiens) (UniProt P10635); assay: qHTS Assay for Inhibitors and Substrates of Cytochrome P450 2D6 (AID 891); note: potency is the fitted concentration of half-maximal effect; nearly all actives have a fitted effect of over 60% in size
Method in brief: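 Human CYP2D6 (5 nM) with 30 uM Luciferin-ME EGE (at Km) in 100 mM KPO4, compound preincubated 10 min, then NADPH regeneration system for 60 min at room temperature. Luciferin read by luminescence; normalized to 1.43 uM quinidine.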

[8] = qHTS profiling for inhibitors of Plasmodium falciparum (3D7) proliferation (AID 743322);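 note: infected erythrocytes exposed to compound for 72 h before lysis; 100% = DMSO vehicle wells and 0% = 0.29 µM artemisinin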; settings: P. falciparum 3D7 proliferation; at 28.7 µM (top of the series)
Method in brief: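 Erythrocytes infected with P. falciparum (0.3% parasitemia, 2.5% hematocrit) incubated with compounds 72 h at 37 C, 5% CO2. Lysis with saponin/Triton buffer containing SYBR Green I, overnight at room temperature in the dark; DNA fluorescence (485/535 nm) normalised to 0.29 uM artemisinin and DMSO.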

[9] = qHTS profiling for inhibitors of Plasmodium falciparum (DD2) proliferation (AID 743323; call rule not given here); settings: lower = more inhibition; at 28.7 µM (top of the series)
Method in brief: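 SYBR Green fluorescence (ex 485, em 535 nm) of lysed cultures gives parasite DNA content; wells normalized to artemisinin (0.29 uM) and DMSO controls. Infected red cells: 0.3% parasitemia, 2.5% hematocrit, 72 h, 37 C.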

[10] = qHTS profiling for inhibitors of Plasmodium falciparum (HB3) proliferation (AID 743324); settings: Plasmodium falciparum HB3 blood-stage proliferation; at 28.7 µM (top of the series);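 note: 100% = DMSO vehicle wells and 0% = artemisinin-treated control wells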
Method in brief: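 P. falciparum HB3 grown in erythrocytes (0.3% parasitemia, 2.5% hematocrit final) with compound for 72 h at 37 C, 5% CO2. Parasite DNA detected by SYBR Green after saponin/triton lysis overnight; normalized to 0.29 uM artemisinin and DMSO.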

[11] = biological target: Calcium and integrin-binding protein 1 (Homo sapiens) (UniProt Q99828); assay: Primary qHTS for Identification of Calcium Integrin Binding Protein 1 (CIB1) Competitor (AID 1508620);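 note: GST tagged CIB1 binding a fluorescein labelled alphaIIb integrin peptide tracer; top concentration of the series differs between compounds; % is set by controls: 0 for no effect and ±100 for the full control effect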
Sequence of Calcium and integrin-binding protein 1 (Homo sapiens) (Q99828 whole entry, looked up): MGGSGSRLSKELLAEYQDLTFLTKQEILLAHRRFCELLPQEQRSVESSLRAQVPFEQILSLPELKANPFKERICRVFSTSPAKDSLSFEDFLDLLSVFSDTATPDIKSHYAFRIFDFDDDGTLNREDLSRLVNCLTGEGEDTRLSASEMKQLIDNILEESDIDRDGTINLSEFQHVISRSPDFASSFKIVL
Method in brief: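 Fluorescence polarization competition: CIB1-GST (1 uM final) preincubated with compound 15 min at room temperature, then FITC-labeled alphaIIb peptide (100 nM final) added for another 15 min. Polarization read at Ex 480/Em 540.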

[12] = Primary qHTS for small molecule stabilizers of the endoplasmic reticulum resident proteome: Secreted ER Calcium Modulated Protein (SERCaMP) assay (AID 1508630); note: % is set by controls: 0 for no effect and ±100 for the full control effect
Method in brief: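 GLuc-SERCaMP-expressing SH-SY5Y cells, pretreated 16 h with compound, are challenged with thapsigargin to empty ER calcium stores; after 4 h, coelenterazine is added directly to the medium and luminescence is imaged.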

[13] = biological target: Rap guanine nucleotide exchange factor 3 (Homo sapiens) (UniProt O95398); assay: Confirmatory qHTS for agonist of cAMP-regulated guanine nucleotide exchange factor 3 (EPAC1) (AID 1645881);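 note: EPAC1 catalysed release of BODIPY-GDP from Rap1B seen as fluorescence loss; 100% = effect of cAMP agonist control; nearly all actives have a fitted effect of over 75% in size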
Sequence of Rap guanine nucleotide exchange factor 3 (Homo sapiens) (O95398 whole entry, looked up): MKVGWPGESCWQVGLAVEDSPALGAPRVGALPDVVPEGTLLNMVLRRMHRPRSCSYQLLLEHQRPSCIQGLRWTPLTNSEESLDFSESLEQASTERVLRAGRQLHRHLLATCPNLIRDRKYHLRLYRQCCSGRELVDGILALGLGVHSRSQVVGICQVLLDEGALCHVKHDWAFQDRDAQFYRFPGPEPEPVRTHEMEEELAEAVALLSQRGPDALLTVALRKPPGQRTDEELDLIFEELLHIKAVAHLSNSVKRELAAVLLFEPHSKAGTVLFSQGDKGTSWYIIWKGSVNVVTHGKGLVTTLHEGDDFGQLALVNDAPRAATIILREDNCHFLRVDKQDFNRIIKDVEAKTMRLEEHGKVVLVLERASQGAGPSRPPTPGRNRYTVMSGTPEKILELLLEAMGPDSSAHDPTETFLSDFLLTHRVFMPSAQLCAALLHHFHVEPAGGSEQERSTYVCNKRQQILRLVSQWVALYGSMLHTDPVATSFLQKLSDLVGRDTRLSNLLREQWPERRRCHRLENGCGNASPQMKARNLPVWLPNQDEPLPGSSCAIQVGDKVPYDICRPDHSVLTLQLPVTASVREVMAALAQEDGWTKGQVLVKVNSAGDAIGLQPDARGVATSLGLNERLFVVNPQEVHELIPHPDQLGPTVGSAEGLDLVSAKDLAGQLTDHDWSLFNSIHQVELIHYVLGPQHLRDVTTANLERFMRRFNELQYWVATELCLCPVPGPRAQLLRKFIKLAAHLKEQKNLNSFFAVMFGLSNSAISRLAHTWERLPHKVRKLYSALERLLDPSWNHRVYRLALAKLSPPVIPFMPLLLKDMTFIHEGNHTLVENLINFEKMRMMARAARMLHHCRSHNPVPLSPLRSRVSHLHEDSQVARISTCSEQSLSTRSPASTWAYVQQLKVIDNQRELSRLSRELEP

[14] = biological target: Rap guanine nucleotide exchange factor 4 (Homo sapiens) (UniProt Q8WZA2); assay: Confirmatory qHTS for agonist of cAMP-regulated guanine nucleotide exchange factor 4 (EPAC2) (AID 1645884);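 note: nucleotide exchange releases bodipy-GDP from Rap1 and this lowers its fluorescence; % is set by controls: 0 for no effect and ±100 for the full control effect; nearly all actives have a fitted effect of over 65% in size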
Sequence of Rap guanine nucleotide exchange factor 4 (Homo sapiens) (Q8WZA2 whole entry, looked up): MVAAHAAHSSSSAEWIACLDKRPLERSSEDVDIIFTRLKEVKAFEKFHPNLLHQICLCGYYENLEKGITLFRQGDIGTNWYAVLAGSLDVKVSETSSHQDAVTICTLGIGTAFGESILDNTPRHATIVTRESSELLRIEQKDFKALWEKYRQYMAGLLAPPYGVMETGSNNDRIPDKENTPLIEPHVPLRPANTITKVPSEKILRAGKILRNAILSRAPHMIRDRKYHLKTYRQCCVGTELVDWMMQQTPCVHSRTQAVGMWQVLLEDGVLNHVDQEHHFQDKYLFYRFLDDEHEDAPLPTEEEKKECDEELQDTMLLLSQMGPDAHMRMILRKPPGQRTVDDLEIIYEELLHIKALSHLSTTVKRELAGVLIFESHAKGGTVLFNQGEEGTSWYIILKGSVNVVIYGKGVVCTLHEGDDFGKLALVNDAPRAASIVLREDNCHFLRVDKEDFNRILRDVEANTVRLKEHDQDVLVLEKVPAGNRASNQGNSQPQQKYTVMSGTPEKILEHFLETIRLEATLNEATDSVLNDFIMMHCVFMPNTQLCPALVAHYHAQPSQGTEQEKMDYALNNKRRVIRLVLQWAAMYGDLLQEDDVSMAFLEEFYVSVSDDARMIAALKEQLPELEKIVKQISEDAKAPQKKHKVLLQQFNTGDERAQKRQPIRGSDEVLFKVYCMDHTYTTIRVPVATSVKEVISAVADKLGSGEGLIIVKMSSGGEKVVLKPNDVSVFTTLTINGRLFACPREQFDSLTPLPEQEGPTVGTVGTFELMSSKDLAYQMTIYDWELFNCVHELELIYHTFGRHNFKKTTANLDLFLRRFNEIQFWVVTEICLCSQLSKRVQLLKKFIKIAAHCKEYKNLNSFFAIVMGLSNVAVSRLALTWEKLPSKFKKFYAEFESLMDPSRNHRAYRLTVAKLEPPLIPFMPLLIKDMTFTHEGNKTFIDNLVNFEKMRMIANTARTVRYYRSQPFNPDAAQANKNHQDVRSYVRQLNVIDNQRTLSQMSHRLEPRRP

[15] = biological target: Rap guanine nucleotide exchange factor 4 (Homo sapiens) (UniProt Q8WZA2); assay: Confirmatory qHTS for antagonist of cAMP-regulated guanine nucleotide exchange factor 4 (EPAC2) (AID 1645885); note: % is set by controls: 0 for no effect and ±100 for the full control effect; nearly all actives have a fitted effect of over 25% in size
[16] = biological target: Rap guanine nucleotide exchange factor 3 (Homo sapiens) (UniProt O95398); assay: Counterscreen qHTS for antagonist of cAMP-regulated guanine nucleotide exchange factor 3 (EPAC1) (AID 1645888);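 note: fluorescence loss as bound BODIPY-GDP is released from Rap1B; % of control where 0% means no effect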
Method in brief: (§1)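 Measured: fluorescence of BODIPY-GDP bound to Rap1B, which falls as exchange proceeds. Conditions include 50 uM competing GDP, 5 and 30 min reads, and a later cAMP challenge for antagonist detection.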

[17] = biological target: Rap guanine nucleotide exchange factor 3 (Homo sapiens) (UniProt O95398); assay: Counterscreen qHTS for agonist of cAMP-regulated guanine nucleotide exchange factor 3 (EPAC1) (AID 1645889); note: % of control where 0% means no effect; nearly all actives have a fitted effect of over 40% in size
Method in brief: as §1

[18] = biological target: Glutathione peroxidase 1 (Homo sapiens) (UniProt P07203); assay: Primary qHTS Assay for Inhibitors of Recombinant Selenoprotein Glutathione Peroxidase 1 (GPX1) (AID 1845191); note: % is set by controls: 0 for no effect and ±100 for the full control effect; nearly all actives have a fitted effect of over 65% in size
Sequence of Glutathione peroxidase 1 (Homo sapiens) (P07203 whole entry, looked up): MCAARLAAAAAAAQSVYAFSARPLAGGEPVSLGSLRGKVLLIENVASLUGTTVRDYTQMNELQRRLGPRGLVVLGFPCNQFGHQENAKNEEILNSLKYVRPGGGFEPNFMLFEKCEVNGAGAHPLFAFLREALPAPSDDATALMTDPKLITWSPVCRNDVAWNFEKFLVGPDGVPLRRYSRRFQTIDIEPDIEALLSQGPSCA
Method in brief: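 Recombinant GPX1 (10 nM final) was preincubated with compound for 30 min at room temperature, then reacted with 1 mM GSH, 0.5 mM CHP, 0.5 mM NADPH and 100 nM glutathione reductase; NADPH fluorescence (340/450 nm) was read at 0 and 15 min.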

[19] = biological target: Phospholipid hydroperoxide glutathione peroxidase GPX4 (Homo sapiens) (UniProt P36969); assay: Primary qHTS Assay for Inhibitors of Recombinant Selenoprotein Glutathione Peroxidase 4 (GPX4) (AID 1845192); settings: outcome: dose series up to 50 µM unless noted; note: % is set by controls: 0 for no effect and ±100 for the full control effect; nearly all actives have a fitted effect of over 65% in size
Method in brief: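 GR-coupled readout: 100 nM GR, 1 mM GSH, 0.5 mM NADPH; NADPH fluorescence (ex 340/em 450 nm) read at t=0 and after 15 min RT. GPX4 200 nM, preincubated 30 min with compound; substrate 0.5 mM CHP.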

[20] = qHTS drug screen for cell cycle checkpoint inhibitors in PARPi-resistant BRCA-mutant ovarian cancer cell lines. (AID 1963452; calls by dose curve); settings: PEO1/OlaR viability, CellTiter-Glo luminescence, 96 h, stronger effect = lower value
Method in brief: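 PEO1, PEO4 and PEO1/OlaR ovarian cancer cells, 600 per well, exposed 96 h at 37C to a dilution series. Viability read by CellTiter-Glo luminescence, normalized to DMSO and empty wells; activity summarized as Z-AUC.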

Cc1noc(C)c1C(=O)N1CCC2(CCCN(C(c3ccccc3)c3ccccc3)C2)CC1
active: Potency [7] 2 µM
10.2%: remaining proliferation (% of control), lower = more inhibition [10]
18.5%: remaining parasite growth % (stronger effect = lower value) [8]
22.6%: activity, percent of control [9]
inactive: Potency [1] > 11.4 µM | Potency [2] | activity, negative = inhibition [3] -11.6% | Potency [4] > 46 µM | outcome [5] | Potency [6] | Potency [11] | Potency [12]

CC(=O)NC(c1cc(Cl)c2ccccc2c1O)C(C)C (stereo not given)
inactive: Potency [11] | outcome [13] | activation [14] 9.17% [at 17.1 µM] | activity change, negative = inhibition [15] -39.3% [at 12.7 µM] | outcome [16] | activation [17] 8.27% [at 30.8 µM]

[2H]C([2H])(Nc1nc(-c2ccccc2C([2H])(C([2H])([2H])[2H])C([2H])([2H])[2H])ncc1C)c1ccc(-n2ccnn2)cc1
inactive: Potency [11] | Potency [18] | Potency [19] | Z-AUC [20] -0.917
-0.866: Z-AUC ([20]; measured here: PEO4 Z-AUC)
-1.16: Z-AUC ([20]; measured here: PEO1 parental Z-AUC)

CCOc1ccccc1CNc1ncnc2ccc(-c3c(C)noc3C)cc12
inactive: Potency [11] | outcome [13] | outcome [14] | Potency [15] | outcome [16] | outcome [17]
